Assay results reported in PubChem BioAssay (NCATS).
Records with an inconclusive call do not appear. Activity calls are given as the source filed them. Calls follow the shape of the dose curve; as a rule, active = well fitted inhibition curve with a large enough effect; inconclusive = small, poorly fitted or top-dose-only effect; inactive = flat fitted curve, though single readings scatter.

Key:
Assay in all cases: qHTS profiling for inhibitors of Plasmodium falciparum proliferation (AID 504749); also: nearly all actives have a fitted effect of over 60% in size
Conditions in all cases: P. falciparum in erythrocytes, SYBR Green DNA, 72 h; series mostly up to 28.7 µM
[1] = test system: CP201
How it was run: (§1)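 P. falciparum-infected erythrocytes (0.3% parasitemia, 2.5% hematocrit final) were exposed to compounds for 72 h at 37 C in 5% CO2, then lysed with SYBR Green buffer overnight at room temperature; parasite DNA fluorescence was normalized to artemisinin and DMSO controls.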

[2] = test system: CP203
How it was run: as §1

[3] = test system: CP211
How it was run: as §1

[4] = test system: CP215
How it was run: as §1

[5] = test system: CP217
How it was run: as §1

[6] = test system: CP237
How it was run: as §1

[7] = test system: CP238
How it was run: as §1

[8] = test system: CP247
How it was run: as §1

[9] = test system: CP250
How it was run: as §1

[10] = test system: CP252
How it was run: as §1

[11] = test system: CP256
How it was run: as §1

[12] = test system: CP260
How it was run: as §1

[13] = test system: CP262
How it was run: as §1

[14] = test system: CP265
How it was run: as §1

[15] = test system: CP266
How it was run: as §1

[16] = test system: CP268
How it was run: as §1

[17] = test system: CP269
How it was run: as §1

[18] = test system: CP286
How it was run: as §1

[19] = test system: CP291
How it was run: as §1

[20] = test system: CP297
How it was run: as §1

Measured: Potency

CC1=CC(=O)NS(=O)(=O)O1
inactive: all assays above

CC1CCC(NC(=O)N(CCCl)N=O)CC1 (configuration not stated)
inactive: all assays above

CC1CC(OC(=O)C(O)c2ccccc2)CC(C)(C)C1 (configuration not stated)
inactive: all assays above

CCCCCCCCCC(=O)NO
inactive: all assays above

O=P(O)(O)OC[C@H]1O[C@](O)(COP(=O)(O)O)[C@@H](O)[C@@H]1O
not listed: [20]
inactive: all other assays above

CO/N=C(/C(=O)N[C@@H]1C(=O)N2C(C(=O)O)=C(COC(N)=O)CS[C@H]12)c1ccco1
not listed: [20]
inactive: all other assays above

OC[C@H]1O[C@@H]2O[C@H]3[C@H](O)[C@@H](O)[C@@H](O[C@H]4[C@H](O)[C@@H](O)[C@@H](O[C@H]5[C@H](O)[C@@H](O)[C@@H](O[C@H]6[C@H](O)[C@@H](O)[C@@H](O[C@H]7[C@H](O)[C@@H](O)[C@@H](O[C@H]1[C@H](O)[C@H]2O)O[C@@H]7CO)O[C@@H]6CO)O[C@@H]5CO)O[C@@H]4CO)O[C@@H]3CO
inactive: all assays above

CCOC(=O)[C@@H](N)CS
inactive: all assays above

CCCCCCCCCCCCCC(=O)OCC(COP(=O)([O-])OCC[N+](C)(C)C)OC(=O)CCCCCCCCCCCCC (configuration not stated)
inactive: all assays above

O=C(O)/C=C/C(=O)Nc1ccc(S(=O)(=O)Nc2nccs2)cc1
not listed: [20]
inactive: all other assays above

O=C(O)Cc1cc(I)c(Oc2ccc(O)c(I)c2)c(I)c1
inactive: all assays above

O=C(O)COc1ccccc1/C=N/NC(=O)c1ccncc1
inactive: all assays above

C[Se]CC[C@H](N)C(=O)O
inactive: all assays above

C=CC(=O)O
inactive: all assays above

C=CC(C)(O)CC/C=C(\C)CCC=C(C)C (configuration not stated)
inactive: all assays above

C[C@H](O)CN(C)C
inactive: all assays above

CNC(=O)C[C@@H](N)C(=O)N[C@@H](C(=O)N[C@@H]1C(=O)N2[C@@H]1SC(C)(C)[C@@H]2C(=O)O)c1ccc(O)cc1
inactive: all assays above

NC(=O)[C@@H]1CCCN1C(=O)[C@H](Cc1cnc[nH]1)NC(=O)[C@@H]1CCC(=O)N1
inactive: all assays above

S=C1SCN(Cc2ccccc2)CN1Cc1ccccc1
inactive: all assays above

Nc1ncnc2c1ncn2CCOCP(=O)(O)O
inactive: all assays above

Cc1cc(C)c(NC(=O)C[C@H](CC(=O)O)c2cccc3ccccc23)c(C(=O)N2CCC3(CCCC3)CC2)c1
inactive: all assays above

C[C@H]1O[C@@H](O[C@H]2[C@@H](O)C[C@H](O[C@H]3[C@@H](O)C[C@H](O[C@H]4CC[C@@]5(C)[C@H](CC[C@@H]6[C@@H]5C[C@@H](O)[C@]5(C)[C@@H](C7=CC(=O)OC7)CC[C@]65O)C4)O[C@@H]3C)O[C@@H]2C)C[C@H](O)[C@@H]1O
inactive: all assays above

CC(C)c1nc(N(C)S(C)(=O)=O)nc(-c2ccc(F)cc2)c1/C=C/C(O)CC(O)CC(=O)O (configuration not stated)
inactive: all assays above

C=CCCCCCCCCC(=O)OC
inactive: all assays above

Cc1ncc(C[n+]2csc(CCOP(=O)(O)OP(=O)(O)O)c2C)c(N)n1
inactive: all assays above

C=CCOc1ccc(CC(=O)O)cc1Cl
inactive: all assays above

COC1=C(OC)C(=O)C(C/C=C(\C)CC/C=C(\C)CC/C=C(\C)CC/C=C(\C)CC/C=C(\C)CC/C=C(\C)CC/C=C(\C)CC/C=C(\C)CC/C=C(\C)CCC=C(C)C)=C(C)C1=O
inactive: all assays above
